Test results reported in paper PMC4336329 (PLoS ONE, 2015).
The campaign covered roughly 310,000 compounds. About 14,000 (4.5%) showed an effect of 50% or more. The effect is printed as a negative number. For the sample, strong results were picked, then their nearest neighbours and some compounds at random.

What follows are molecules tested against human ether-à-go-go-related gene (hERG) potassium channel (human, UniProt Q12809) (assay: primary screen, population patch clamp on CHO cells stably expressing hERG; higher = less effect of the substance).
Chain of human ether-à-go-go-related gene (hERG) potassium channel (Q12809 whole entry, looked up): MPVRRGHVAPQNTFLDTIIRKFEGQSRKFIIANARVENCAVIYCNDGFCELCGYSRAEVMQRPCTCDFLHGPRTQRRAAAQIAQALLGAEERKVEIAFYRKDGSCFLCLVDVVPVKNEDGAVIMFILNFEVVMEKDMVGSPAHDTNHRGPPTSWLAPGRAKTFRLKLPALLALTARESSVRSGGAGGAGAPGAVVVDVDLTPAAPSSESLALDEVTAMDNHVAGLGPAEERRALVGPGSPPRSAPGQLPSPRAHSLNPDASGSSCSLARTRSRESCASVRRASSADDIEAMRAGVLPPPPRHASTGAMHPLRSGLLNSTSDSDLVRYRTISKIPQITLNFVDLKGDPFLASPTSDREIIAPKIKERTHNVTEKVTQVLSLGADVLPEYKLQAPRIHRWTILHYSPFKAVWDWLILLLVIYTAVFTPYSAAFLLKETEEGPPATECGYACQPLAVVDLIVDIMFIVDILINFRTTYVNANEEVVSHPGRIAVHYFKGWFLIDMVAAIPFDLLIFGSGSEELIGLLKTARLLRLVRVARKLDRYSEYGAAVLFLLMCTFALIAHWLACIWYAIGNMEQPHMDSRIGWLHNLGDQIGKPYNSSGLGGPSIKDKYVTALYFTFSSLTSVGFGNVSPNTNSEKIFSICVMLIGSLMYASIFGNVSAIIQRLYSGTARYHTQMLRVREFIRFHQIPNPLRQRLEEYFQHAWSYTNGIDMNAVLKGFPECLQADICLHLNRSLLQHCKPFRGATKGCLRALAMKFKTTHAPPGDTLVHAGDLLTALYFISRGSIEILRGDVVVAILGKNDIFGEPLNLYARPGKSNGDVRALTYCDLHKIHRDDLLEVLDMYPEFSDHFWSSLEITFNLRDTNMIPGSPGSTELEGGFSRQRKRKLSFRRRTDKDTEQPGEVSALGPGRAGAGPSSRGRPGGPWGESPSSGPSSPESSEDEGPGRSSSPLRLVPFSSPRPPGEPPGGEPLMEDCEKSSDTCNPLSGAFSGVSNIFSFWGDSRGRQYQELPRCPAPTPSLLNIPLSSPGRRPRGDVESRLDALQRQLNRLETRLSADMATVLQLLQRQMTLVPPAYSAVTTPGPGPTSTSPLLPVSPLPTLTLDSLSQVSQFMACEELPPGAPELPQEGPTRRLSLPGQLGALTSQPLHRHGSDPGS
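Also: peak tail current of the secondary pulse compared with the same well before compound.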

| SMILES | hERG current change (%, negative = inhibition) at 10uM |
| --- | --- |
| NC(=O)NC(=O)COC(=O)c1cccc(S(=O)(=O)N2CCCCCC2)c1 | -21.4% |
| S=C(NCc1ccccc1)N1CCN(C(=S)NCc2ccccc2)CC1 | 12.9% |
| O=C(c1ccc(COc2ccc3ccccc3c2)o1)N1N=C(C(F)F)CC1(O)C(F)F (stereo not shown) | -2.62% |
| CCC(c1nnnn1C1CCCCC1)N1CCN(C2CCCC2)CC1.Cl (stereo not shown) | -3.77% |
| Nc1nnc(SCC(=O)NCCOc2ccccc2)s1 | 4.23% |
| COc1ccc(N2CCN(CC(=O)N3N=CCC3c3ccccc3)CC2)cc1 (stereo not shown) | -2.49% |
| CCN1CCN(S(=O)(=O)c2ccc(Cl)c(C(=O)N(C)Cc3cccc(Cl)c3Cl)c2)CC1 | -61.3% |
| O=C(NCCCN1CCOCC1)c1cc(Cl)ccc1Cl | 11.5% |
| CCC(=O)NCc1ccc(-c2nc3ncccc3o2)cc1 | 13% |
| CCN1CCN(c2cc(C)c3cc(NC(=O)c4ccncc4)ccc3n2)CC1 | -21.4% |
| Cc1ccc(C)c(NC(=S)NNC(=O)c2csc3c2CCC(C)C3)c1 (stereo not shown) | 3.17% |
| Cl.N=c1n(CCO)c2ccccc2n1CCOc1ccc(Cl)cc1Cl | -63.8% |
| Cc1cc(-c2ccccc2C(=O)O)on1 | 17.6% |
| CSc1ncc(Cl)c(C(=O)Nc2ccc(C)c(C)c2)n1 | 13.4% |
| CCOc1cc(CNC2CCCC2)c(Cl)cc1OCC(=O)Nc1ccccc1 | -67.8% |
| COc1ccc(-c2nnc3ccc(SCC(=O)NCc4ccco4)nn23)cc1OC | -28.3% |
| Cc1ccc(-c2cc(C(=O)NCC3CCCO3)c3ccccc3n2)cc1C (stereo not shown) | 12.1% |
| Cc1csc(N)n1 | 7.04% |
| Cc1cc(C(=O)COC(=O)C2=NNC(=O)CC2)c(C)n1-c1ccc(OC(F)F)cc1 | -48.4% |
| COc1ccc(CCC(C)NCCc2ccccc2)cc1 (stereo not shown) | -29.6% |
| COc1ccc2cc1Oc1ccc(cc1)CC1c3c(cc(OC)c4c3Oc3cc5c(cc3O4)CCNC5C2)CCN1C (stereo not shown) | 0.681% |
| Cc1ccc(/C(O)=C2/C(=O)C(=O)N(Cc3ccco3)C2c2cccs2)cc1 (stereo not shown) | -8.53% |
| Clc1ccc(OCC#CCN2CCCCCC2)cc1.O=C(O)C(=O)O | -34.7% |
| CCC1CCCCN1CCCNC(=O)Cn1c(=O)c2cccn2c2cccnc21 (stereo not shown) | 12.1% |

| SMILES | hERG current change (%, negative = inhibition) at 10uM |
| --- | --- |
| COc1ccc(CC(=O)Nc2cc(C)on2)cc1 | 5.74% |
| COc1ccc(C2(C(=O)NCCCN(C)C)CCOCC2)cc1 | 7.45% |
| O=C(N/N=C\c1cn[nH]c1-c1ccccc1)c1ccc([N+](=O)[O-])cc1 | -64.9% |
| CC1CC(C)CN(C(=O)CCC(=O)Nc2nnc(C3CCCCC3)s2)C1 (stereo not shown) | 14.2% |
| Cc1cc2nc3n(c2cc1C)CC1CC(C(=O)NCc2cccc(Br)c2)N(C)C31 (stereo not shown) | -72.5% |
| CC(C)c1ccc(S(=O)(=O)c2cn(Cc3ccc(F)cc3)c3cc4c(cc3c2=O)OCO4)cc1 | -1% |
| CCN1/C(=C/C(C)=C/c2sc3ccccc3[n+]2CC)Sc2ccccc21.[I-] | -78.8% |
| Cc1ccc(SCC(=O)NCCc2ccc(F)cc2)cc1 | -0.26% |
| COc1ccc(S(=O)(=O)N(Cc2ccccc2)c2ccccc2C(=O)N2CCOCC2)cc1 | -8.54% |
| COc1cccc(CNC(=O)CCC2CCCN(c3cc(C)nc(N)n3)C2)c1 (stereo not shown) | -63.5% |
| CCOC(=O)c1[nH]c2ccccc2c1N=C(C)N(CC)CC | -54.7% |
| CCOC(=O)CNC(=O)CSc1nnc(-c2cccc(C)c2)n1-c1ccc(OC)cc1 | -62% |
| COc1cc(C(=O)NC(=S)Nc2ccc3c(c2)OCO3)cc(OC)c1OC | 12.1% |
| CCOc1ccc(NC(=O)Nc2ccon2)cc1 | 16.7% |
| COC(=O)c1c(NC(=O)CC2SCC(C(=O)OC)NC2=O)sc2c1CCCC2 (stereo not shown) | -5% |
| COc1cc(-c2nnc(SCC3(c4ccc(Br)cc4)OCCO3)o2)cc(OC)c1OC | -9.92% |
| Cc1nc2cc(C(F)(F)F)ccc2n1C1CCN(C(=O)N2CCOCC2)CC1 | -55.7% |
| COC(=O)c1[nH]c2cc(OC)ccc2c1NC(=O)c1c(F)cccc1F | 2.79% |
| COc1cc(-c2nc(C(=O)NC3CCCCC3)cc3c2[nH]c2ccccc23)cc(OC)c1OC | -8.67% |
| COc1cc(/C=N/O)ccc1Oc1ccc([N+](=O)[O-])cc1[N+](=O)[O-] | -45.9% |
| CN1CCN(c2ccc(S(=O)(=O)N3CCOCC3)cc2NC(=O)CC(C)(C)C)CC1 | 8.55% |
| O=C1c2ccccc2C(=O)N1CCSc1nnc(-c2ccco2)n1Cc1ccccc1 | -72.8% |
| O=C(c1ccccc1)n1ccn(-c2ccccc2)c1=S | -14.9% |
| O=C(c1cccc(Br)c1)N1CCCC1 | 0.701% |

| SMILES | hERG current change (%, negative = inhibition) at 10uM |
| --- | --- |
| COc1cc(NS(=O)(=O)c2ccc(NC(C)=O)cc2)ncn1 | 0.81% |
| N#Cc1ccccc1OCC(=O)OCC(=O)N1CCN(C(=O)c2ccco2)CC1 | 3.22% |
| O=[N+]([O-])c1ccc(-c2nc3ccc([N+](=O)[O-])cc3[nH]2)cc1 | -27.9% |
| CN1C(=O)C(=Cc2ccc(-c3cccc(Cl)c3)o2)C(=O)N(C)C1=O | 10.2% |
| Cc1ccc(NC(=O)CN2CCOCC2)cc1 | 14.1% |
| COc1ccccc1N1CCc2c(C)nc3c(OC)cccc3c21 | -61% |
| CSc1ccc(NC(=O)N2CCC(C(=O)c3ccc(F)cc3)CC2)cc1 | -40.9% |
| COc1ccc(-c2cn(-c3ccc(SC(F)F)cc3)c3[n+]2CCC3)cc1OC.[Br-] | -62.4% |
| O=C(CSC1CC(=O)N(c2ccc(C(=O)O)cc2)C1=O)Nc1ccc2ccccc2c1 (stereo not shown) | 15.8% |
| CCn1c(SCC(=O)NCC2CCCO2)nnc1-c1ccccc1OC (stereo not shown) | 10.9% |
| Cn1c(NC(=O)c2cc(Br)ccc2Cl)cc(=O)n(C)c1=O | 1.62% |
| O=C(c1ccccc1[N+](=O)[O-])N1CCCC(C(=O)N2CCCCCC2)C1 (stereo not shown) | 10.6% |
| CCN1CCN(C(=O)CCc2nnc3ccc(N4CCN(c5cccc(OC)c5)CC4)nn23)CC1 | -5.55% |
| O=C(CNC(=O)c1sc2ccccc2c1Cl)OCc1ccccc1 | 3.28% |
| Cl.Oc1cccc(Nc2nc(-c3ccccc3Cl)nc3ccccc23)c1 | 7.09% |
| O=C(NC1CCCC1)C(c1cccs1)N(C(=O)c1ccco1)c1ccc2c(c1)OCO2 (stereo not shown) | -33.5% |
| CCn1cc(C(=O)O)c(=O)c2cc(F)c(N/N=C/c3ccccc3[N+](=O)[O-])cc21 | -51.2% |
| CC(Oc1ccc(Cl)cc1Cl)C(=O)NCCC1=CCCCC1 (stereo not shown) | 4.46% |
| O=C(CC(c1ccccc1)c1cc(Cl)ccc1O)NCCCN1CCOCC1 (stereo not shown) | -50% |
| COc1cc(/C=N/N2CCN(c3ccccc3)CC2)cc(OC)c1OC(C)=O | -39.4% |
| COc1ccc(NC(=O)CSc2nnc(-c3cccnc3)n2C)cc1 | 8.3% |
| CC(CNC(=O)c1ccc(OC2CCN(Cc3ccccn3)CC2)cc1)Oc1cccnc1 (stereo not shown) | -21.9% |
| OCCNc1ncnc2c1c(-c1ccccc1)c(-c1ccccc1)n2Cc1ccco1 | -44.9% |
| Cc1ccc2c(C)nc(N/C(N)=N/S(=O)(=O)c3ccc([N+](=O)[O-])cc3)nc2c1 | -13.1% |

| SMILES | hERG current change (%, negative = inhibition) at 10uM |
| --- | --- |
| O=C1CC(c2cccnc2)=NN1c1ccc(Cl)cc1Cl | 12.1% |
| CC(C)Oc1ccc(-c2nc(NCC3CCCO3)c3ccccc3n2)cc1 (stereo not shown) | -27.4% |
| Cc1cc(C)cc(N2CCCn3c2nc2c3c(=O)[nH]c(=O)n2C)c1 | 13.6% |
| COc1ccc(C(=O)NCCc2nnc(SCC(=O)Nc3ccccc3C(C)C)n2C)cc1 | -13.3% |
| Cc1cccc(C(=O)Nc2nnc(Cc3c[nH]c4ccccc34)s2)c1 | 12.7% |
| CCOc1ccc(CNCCc2ccc3c(c2)OCO3)cc1 | -77.2% |
| O=C(Nc1ccc(Cl)c(Cl)c1)NC1CCS(=O)(=O)C1 (stereo not shown) | -8.07% |
| COc1cc(C(C)=O)ccc1OCC(=O)Nc1ccc(C)c(S(=O)(=O)N2CCCCCC2)c1 | -26.3% |
| O=C(NCCC(=O)N1CCN(C(=O)c2ccco2)CC1)c1ccc(Br)cc1 | -28.6% |
| Cn1c(=O)c2c(nc(CN3CCN(C(=O)c4ccco4)CC3)n2CCc2ccccc2)n(C)c1=O | -66.3% |
| CSc1ccc2c(c1)C(N1CCN(C)CC1)Cc1ccc(F)cc1S2.O=C(O)/C=C\C(=O)O (stereo not shown) | -58.8% |
| O=C(/C=C/c1ccccc1[N+](=O)[O-])N1CCN(c2ccccc2F)CC1 | -13.8% |
| CC1CCCN(CCOCCSc2ccccc2)C1.O=C(O)C(=O)O (stereo not shown) | -34.5% |
| COCCN=C1N[C@@H](c2ccccc2)C(C(=O)OC)=C(C)N1Cc1ccccc1 | -16.8% |
| O=C(NCCN1CCN(C(=O)c2ccc(F)cc2)CC1)c1ccc(F)cc1 | -70.1% |
| CCCNC(=O)c1ccc(CN2CCOCC2)cc1 | 8.4% |
| N=c1c2c(ncn1CCN1CCOCC1)Oc1cc(O)ccc1C2c1ccccc1 (stereo not shown) | -42.9% |
| Cc1csc(C(C)NC(=O)c2ccc(OC3CCN(CCc4ccccc4)CC3)cc2)n1 (stereo not shown) | -66.2% |
| Cn1c(=O)c2ncn(CC(=O)N=Nc3c(O)[nH]c4ccccc34)c2n(C)c1=O | 20.7% |
| CCn1c2ccc(C)cc2c2nnc(SCCN3CCOCC3)nc21 | -13.8% |
| C[C@H](NC(=O)N1CCn2c1nc1ccccc12)C(=O)NCC1CCCO1 (stereo partly shown) | 20.8% |
| Cc1ccc(-n2ncc(C(=O)NCC3CCN(C4CCCC4)C3)c2C2CCN(C(=O)OC(C)(C)C)CC2)cc1 (stereo not shown) | -20.4% |
